# Screens: PubChem, National Center for Advancing Translational Sciences (NCATS)
# FLuc counter – inhibits or activates purified firefly luciferase, miR-21 counter-screen; actives 6.9% (n = 360,000); purified FLuc, Km substrates, luminescence inhibition; Potency, µM (doses to about 57.5 µM), for the others: top-dose activity change, negative = inhibition, actives largely listed as inhibitors;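 further: plate controls were vehicle for no effect and reference inhibitor for full effect; nearly all actives have a fitted effect of over 55% in size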
# Target sequence (P08659 whole entry, looked up): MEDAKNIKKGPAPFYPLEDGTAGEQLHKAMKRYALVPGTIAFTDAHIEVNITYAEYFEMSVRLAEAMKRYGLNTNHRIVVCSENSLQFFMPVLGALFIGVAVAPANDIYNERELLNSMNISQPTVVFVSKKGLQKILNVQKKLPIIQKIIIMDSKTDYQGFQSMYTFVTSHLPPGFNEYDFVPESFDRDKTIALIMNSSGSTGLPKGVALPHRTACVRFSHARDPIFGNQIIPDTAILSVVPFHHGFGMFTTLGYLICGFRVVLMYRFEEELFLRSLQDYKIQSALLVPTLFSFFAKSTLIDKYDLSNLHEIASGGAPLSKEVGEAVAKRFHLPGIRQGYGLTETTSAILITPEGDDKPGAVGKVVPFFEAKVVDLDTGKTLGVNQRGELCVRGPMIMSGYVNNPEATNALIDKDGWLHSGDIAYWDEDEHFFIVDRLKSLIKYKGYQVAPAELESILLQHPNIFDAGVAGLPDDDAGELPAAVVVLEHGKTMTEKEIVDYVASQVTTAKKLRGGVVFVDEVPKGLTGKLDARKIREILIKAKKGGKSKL
#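 Biochemical qHTS of compounds, final roughly 60 µM downward over six points, against 10 nM purified firefly luciferase using Km concentrations of substrates (10 uM D-luciferin, 10 uM ATP) in Tris acetate pH 7.5 buffer; luminescence output.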
# ELG1 genotox – inducers of genotoxicity in HEK293T ELG1-luciferase cells. HEK293T ELG1-luciferase reporter, luminescence, 16 h. actives 1.3% (n = 330,000). Potency, µM (doses to about 46 µM), inactives show top-dose activity change, positive = activation, most hits filed as activators; further: % of control where 0% means no effect; nearly all actives have a fitted effect of over 60% in size
#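 DMSO vehicle served as control against compound-treated ELG1-luciferase HEK293T cells; exposure lasted 16 hr at 37 °C and 5% CO2, followed by ONE-Glo luminescence detection after 30 min.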
# Rab9 promoter act – activates the Rab9 promoter | Potency, µM (doses to about 9.22 µM), inactives show at the highest dose activation, negative = inhibition, hits mostly activators | actives 2.8% (n = 320,000) | AID 485297 | Huh7 Rab9 promoter-luciferase reporter, luminescence, 24 h; further: % of control where 0% means no effect; nearly all actives have a fitted effect of over 60% in size
#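 Steps: seed 1500 Huh7 Rab9-luc cells per well, rest 2 h at 37 °C; add compound in DMSO; incubate 24 h; add luciferase reagent, 10 min ambient; read luminescence.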
# SMN2 splice up – increases expression of the SMN2 splice variant; AID 1458; Potency, µM (series often up to 46.1 µM), without a hit: at the top dose activity change, positive = activation, hits mostly activators; actives 2.8% (n = 210,000); HEK293 SMN2-luciferase splicing reporter, luminescence, 30-36 h; further: % of control where 0% means no effect; nearly all actives have a fitted effect of over 55% in size
#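 HEK293 cells carry an SMN2 minigene-luciferase reporter in which exon 7 inclusion puts luciferase in frame. Cells were seeded at 2000 cells/well, attached for 10-12 hours, then exposed to compounds for 30-36 hours at 37C before ONE-Glo luminescence.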
# NPC1 promoter act – activators of NPC1 promoter; Huh7 NPC1 promoter luciferase reporter, 24 h; Potency, µM (titrated, usually from 9.22 µM), inactives show at the highest dose activation, actives largely listed as activators; actives 2.4% (n = 320,000); further: % of control where 0% means no effect; nearly all actives have a fitted effect of over 60% in size
#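 Huh7 cells stably carrying NPC1 promoter–luciferase, plated in Opti-MEM with 10% FBS for 2 h, were exposed to compound in DMSO for 24 h at 37 °C; luciferase reagent was added for 10 min and luminescence read.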
# ELG1 DNA repair – blocks ELG1-dependent DNA repair in HEK293T cells; Potency, µM (series often up to 46.1 µM), without a hit: at the top dose activity change, negative = inhibition, most hits filed as inhibitors; HEK293T ELG1-luciferase reporter, luminescence, 16 h; DNA damage induced by 5-fluorouridine; actives 2.3% (n = 330,000); further: on the % scale 0 is the no-effect control and ±100 the full control effect; nearly all actives have a fitted effect of over 55% in size
#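 Overnight (16 hr) co-exposure of 2,000 cells/well to 5-fluorouridine and compound at 37 °C preceded detection. Luciferase was quantified via ONE-Glo luminescence; loss of signal denotes inhibition.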
# Active calls of the source: *; ? = inconclusive; . = no result given; [ ] = another dose, or the depositor's remark. Rows were chosen to be rich in hits. Some 9.2% of all compounds tested hit in one or more screens of this group. The call rests on the fitted dose curve; in most records, active means well fitted curve in the direction sought with a large enough effect; inconclusive means small, poorly fitted or top-dose-only effect, or another doubt; inactive means no such curve, though single readings can be large; an effect the other way counts as inactive or inconclusive. Potency means the concentration at half of the fitted maximal effect.
SMILES,FLuc counter,ELG1 genotox,Rab9 promoter act,SMN2 splice up,NPC1 promoter act,ELG1 DNA repair
O=C(Nc1ccc(-c2nc3ccccc3[nH]2)cc1)c1c(F)c(F)c(F)c(F)c1F,-1%,2%,-5%,-2%,-5%,-19%
O=C(/C=C/c1ccc(N2CCCCC2)c([N+](=O)[O-])c1)c1ccc(O)cc1,4.8µM*,21µM*,?,-8%,?,?
Cc1ccc(CN2CCSc3ccc(C(=O)Nc4cc(C)cc(C)c4)cc32)cc1,6%,.,.,-16%,.,.
C/C(=N/N1CCN(c2ccccn2)CC1)c1cccc([N+](=O)[O-])c1,-8%,0%,2%,-13%[1.84 µM],7%,1%
O=C(O)c1ccc2c(c1)C(=O)N([C@H](Cc1ccccc1)C(=O)O)C2=O,2%,.,-1%,.,0%,.
CC(=O)C(=Nc1ccc(Cl)cc1Cl)NNc1cccc(Cl)c1,4%,-2%,-1%,-6%,1%,?
Cc1ccc(S(=O)(=O)N2CCCc3cc(NC(=O)c4c(F)cccc4F)ccc32)cc1,-1%,-2%,0%,.,-4%,23µM*
CCOc1ccc(CCNC(=O)c2cc3c(C)nccc3[nH]c2=O)cc1OCC,-2%,-12%,-14%,.,-4%,21µM*
CCOc1ccc(C2C(C(=O)Nc3ccc(C)cc3C)=C(C)Nc3c(C(=O)Nc4ccc(C)cc4)cnn32)cc1OC (configuration not stated),5%,.,.,.,.,.
Cn1cnc(S(=O)(=O)N2CCCC(C(=O)NCc3ccc(Cl)cc3)C2)c1 (configuration not stated),-8%,.,.,.,.,.
Cc1nc(NCc2cccnc2)c2c3c(sc2n1)CC(C)CC3 (configuration not stated),24µM*,1%,6%,-6%,11%,?
CN(C(=O)COC(=O)c1sc2ccccc2c1Cl)C1CCCCC1,?,-1%,-4%,-7%,0%,9%
CCOC(=O)c1[nH]cnc1N=Nc1c(O)ccc2ccccc12,?,?,-24%,-96%,-8%,13%
COC(=O)c1cccc(NC(=O)/C=C/c2ccc3c(c2)OCO3)c1,1.3µM*,-8%,2.5µM*,-94%,2.8µM*,?
COc1ccc(Nc2nc(N)nc(CSc3nc(C)cc(C)n3)n2)cc1,-20%,9%,-9%,.,-5%,-2%
COc1ccccc1-c1nn(CCC(=O)Nc2ccc(C)cc2)c2nc(C)cc(C)c12,?,.,.,-2%,.,.
Cn1c(OCc2cccnc2)nc2c1c(=O)n(Cc1ccc(Br)cc1)c(=O)n2C,9%,-14%,-6%,-12%,2%,16µM*
Cc1ccc2nc(NC(=O)c3ccco3)sc2c1,0.27µM*,0.21µM*,0.79µM*,1.1µM*,?,?
CC(=O)c1c(C)oc2ccc(NS(=O)(=O)c3ccc(F)cc3C)cc12,0%,-27%,-5%,.,-3%,6.5µM*
CC(C)(C)c1ccc(C(=O)NC(=S)NCc2cccnc2)cc1,24µM*,-3%,3%,-40%,13%,10%
Nc1ncc(Br)cc1S(=O)(=O)NCCC(=O)NCCc1ccc(Cl)cc1,-1%,-8%,-3%,.,-2%,-8%
COc1ccc(OC)c(NC(=O)c2cc(OC(C)=O)cc(C(=O)Nc3cc(OC)ccc3OC)c2)c1,3%,-16%,-12%,.,-10%,?
O=C(c1ccc(F)cc1F)N1CCN(c2ncccn2)CC1,-3%,0%,0%,-1%,2%,-6%
CCSc1ccc(-c2ccco2)nn1,?,10%,21%,24%,22%,?
Cc1ccc(N(C(=O)c2csnn2)C(C(=O)NC2CCCCC2)c2cccnc2)cc1C (configuration not stated),-3%,-2%,-2%,.,2%,1%
SMILES,FLuc counter,ELG1 genotox,Rab9 promoter act,SMN2 splice up,NPC1 promoter act,ELG1 DNA repair
COc1ccc(CCNC(=O)/C=C/c2ccc3ccccc3n2)cc1OC,1%,-14%,-11%,.,-7%,?
COc1cccc(NC(=O)C(=O)N2CCOCC2)c1,19µM*,?,?,13µM*,24%,?
Cc1ccc(S(=O)(=O)Nc2cc3c(cc2NCc2ccccc2)n(C)c(=O)n3C)c(C)c1,?,.,.,10µM*,.,.
COc1ccc(-c2ccc(SCC(=O)NCc3ccco3)nn2)cc1,8.5µM*,?,?,7%,21%,?
COc1ccc(OCC(=O)N/N=C(\C)c2cc3ccccc3o2)cc1,1.5µM*,16%,15%,27%,17%,?
CC(C)NC(=S)N/N=C/c1ccc2c(c1)OCCO2,6.7µM*,11%,?,9%,28%,?
CC1CCN(C(=O)Nc2cccc(NC(=O)N3CCC(C)CC3)c2)CC1,15µM*,2%,0%,5%,10%,-21%
Cc1cc(C(=O)COc2cccnc2[N+](=O)[O-])c(C)n1Cc1ccco1,?,11%,17%,-19%,9%,-6%
Cc1nc2cc(NC(=O)CCS(=O)(=O)c3ccccc3)ccc2s1,9.5µM*,?,1.4µM*,10µM*,2µM*,?
NC(=O)c1ccccc1NC(=O)CSc1nc2ccccc2c(=O)[nH]1,1%,-4%,7%,.,0%,-1%
COCc1cnc(C)nc1N,1%,1%,-5%,12%,-3%,6%
CN1CCN(C(=O)c2cnn3c(C(F)(F)F)cc(-c4cccs4)nc23)CC1,3%,2%,-3%,6%,-7%,5.8µM*
COc1ccc(C(=O)n2cc(C(=O)c3cc(C)ccc3O)cn2)cc1,5%,-7%,-10%,?,-4%,?
